In paper PMC7862700, “An all-to-all approach to the identification of sequence-specific readers for epigenetic DNA modifications on cytosine”:

Key:
Test in all cases: DAPPL (digital affinity profiling via proximity ligation, sequencing); 10 mM Tris-HCl pH 7.5, 50 mM NaCl, 1 mM DTT, 4% glycerol, room temperature, 30 min; GST-TFs on glutathione beads, 16-mer random dsDNA library, 0.1% formaldehyde crosslink after washing; high values mean tight binding
[1] = target: T1, FLI1 (Homo sapiens, UniProt Q01543 1-452); conditions: protein: recombinant; tags: N-terminal GST; dsDNA, one strand shown
T1 sequence: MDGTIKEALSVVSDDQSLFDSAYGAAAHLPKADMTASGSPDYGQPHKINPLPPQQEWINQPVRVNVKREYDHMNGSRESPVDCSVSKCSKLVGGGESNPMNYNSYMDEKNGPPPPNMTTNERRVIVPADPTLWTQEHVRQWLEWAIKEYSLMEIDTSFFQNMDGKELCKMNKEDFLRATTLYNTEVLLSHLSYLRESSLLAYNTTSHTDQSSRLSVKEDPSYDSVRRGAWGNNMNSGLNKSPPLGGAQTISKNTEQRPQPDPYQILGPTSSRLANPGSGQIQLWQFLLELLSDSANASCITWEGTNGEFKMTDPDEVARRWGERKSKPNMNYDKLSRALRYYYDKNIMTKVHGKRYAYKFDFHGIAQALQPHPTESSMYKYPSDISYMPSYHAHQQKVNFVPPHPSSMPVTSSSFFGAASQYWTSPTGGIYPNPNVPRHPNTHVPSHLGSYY
How it was run: (§1)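 In yeast, human transcription factors were expressed with a GST fusion, then pulled down on glutathione beads and given DNA barcodes. Pooled with a tag-only sample, they were exposed to 200 nmole of a 16-mer random double-stranded DNA library (Tris/NaCl/DTT/glycerol buffer, room temperature, 30 min), washed, crosslinked with 0.1% formaldehyde, proximity-ligated using BsaI/T4 ligase for 1 h at 37 °C, PCR-amplified and read on an Illumina NextSeq500. Each hexamer's frequency of reads for a factor, divided by the matching frequency for the tag-only sample, gives the binding signal.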

[2] = target: T2, ELK1 (Homo sapiens, UniProt P19419 1-428); conditions: protein: recombinant; tags: N-terminal GST; dsDNA, one strand shown
T2 sequence: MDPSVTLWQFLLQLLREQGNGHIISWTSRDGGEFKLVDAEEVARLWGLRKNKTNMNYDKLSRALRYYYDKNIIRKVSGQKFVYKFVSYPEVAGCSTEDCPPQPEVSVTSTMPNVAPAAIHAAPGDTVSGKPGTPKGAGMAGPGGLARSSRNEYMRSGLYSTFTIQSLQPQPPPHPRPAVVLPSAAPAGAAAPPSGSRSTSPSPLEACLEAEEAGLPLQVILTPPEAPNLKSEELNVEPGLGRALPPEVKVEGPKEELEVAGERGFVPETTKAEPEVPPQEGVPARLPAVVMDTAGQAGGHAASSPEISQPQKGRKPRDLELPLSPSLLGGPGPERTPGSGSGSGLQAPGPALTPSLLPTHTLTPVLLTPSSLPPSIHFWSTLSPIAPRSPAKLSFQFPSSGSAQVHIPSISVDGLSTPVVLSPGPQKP
How it was run: as §1

[3] = target: T3, GABPA (Homo sapiens, UniProt Q06546 1-454); conditions: protein: recombinant; tags: N-terminal GST; dsDNA, one strand shown
T3 sequence: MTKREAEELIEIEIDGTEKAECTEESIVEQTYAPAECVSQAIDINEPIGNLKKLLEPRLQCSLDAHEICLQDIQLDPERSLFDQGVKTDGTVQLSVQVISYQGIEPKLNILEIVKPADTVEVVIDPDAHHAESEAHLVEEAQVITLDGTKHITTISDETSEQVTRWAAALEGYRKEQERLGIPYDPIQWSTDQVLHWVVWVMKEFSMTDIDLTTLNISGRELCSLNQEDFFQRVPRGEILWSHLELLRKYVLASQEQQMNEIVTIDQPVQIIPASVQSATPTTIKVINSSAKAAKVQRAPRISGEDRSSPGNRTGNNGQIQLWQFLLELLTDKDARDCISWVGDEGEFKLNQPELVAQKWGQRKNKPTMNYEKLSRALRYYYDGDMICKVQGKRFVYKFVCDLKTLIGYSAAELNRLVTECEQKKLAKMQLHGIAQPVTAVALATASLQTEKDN
How it was run: as §1

[4] = target: T4, ERG (Homo sapiens, UniProt P11308 1-479); conditions: protein: recombinant; tags: N-terminal GST; dsDNA, one strand shown
T4 sequence: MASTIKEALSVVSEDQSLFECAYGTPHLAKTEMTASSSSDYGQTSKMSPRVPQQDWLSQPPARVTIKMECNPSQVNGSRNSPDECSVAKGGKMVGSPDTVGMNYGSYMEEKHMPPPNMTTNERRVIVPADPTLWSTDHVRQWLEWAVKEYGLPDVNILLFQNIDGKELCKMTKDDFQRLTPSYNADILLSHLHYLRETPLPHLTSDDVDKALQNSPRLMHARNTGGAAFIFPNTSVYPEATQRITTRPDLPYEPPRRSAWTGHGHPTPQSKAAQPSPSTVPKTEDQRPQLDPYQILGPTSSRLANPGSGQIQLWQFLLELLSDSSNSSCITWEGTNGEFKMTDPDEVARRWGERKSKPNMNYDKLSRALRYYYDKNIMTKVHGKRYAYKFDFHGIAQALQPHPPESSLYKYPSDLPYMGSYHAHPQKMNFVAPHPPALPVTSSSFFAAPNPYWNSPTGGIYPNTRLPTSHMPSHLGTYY
How it was run: as §1

[5] = target: ELF1 (Homo sapiens, UniProt P32519 1-619); conditions: protein: recombinant; tags: N-terminal GST; dsDNA, one strand shown
How it was run: as §1

[6] = target: T5, EHF (Homo sapiens, UniProt Q9NZC4 1-300); conditions: protein: recombinant; tags: N-terminal GST; dsDNA, one strand shown
T5 sequence: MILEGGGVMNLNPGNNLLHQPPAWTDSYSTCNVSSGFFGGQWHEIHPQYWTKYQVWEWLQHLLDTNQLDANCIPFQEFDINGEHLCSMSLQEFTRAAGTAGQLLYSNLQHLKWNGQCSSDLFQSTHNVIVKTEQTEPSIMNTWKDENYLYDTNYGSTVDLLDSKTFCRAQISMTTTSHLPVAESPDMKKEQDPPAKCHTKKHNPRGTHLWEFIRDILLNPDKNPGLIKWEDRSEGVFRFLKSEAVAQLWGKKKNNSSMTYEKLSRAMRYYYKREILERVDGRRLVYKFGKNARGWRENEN
How it was run: as §1

[7] = target: SPI1 (Homo sapiens, UniProt P17947 1-270); conditions: protein: recombinant; tags: N-terminal GST; dsDNA, one strand shown
How it was run: as §1

[8] = target: SPIB (Homo sapiens, UniProt Q01892 1-262); conditions: protein: recombinant; tags: N-terminal GST; dsDNA, one strand shown
How it was run: as §1

[9] = target: T6, ELK3 (Homo sapiens, UniProt P41970 1-407); conditions: protein: recombinant; tags: N-terminal GST; dsDNA, one strand shown
T6 sequence: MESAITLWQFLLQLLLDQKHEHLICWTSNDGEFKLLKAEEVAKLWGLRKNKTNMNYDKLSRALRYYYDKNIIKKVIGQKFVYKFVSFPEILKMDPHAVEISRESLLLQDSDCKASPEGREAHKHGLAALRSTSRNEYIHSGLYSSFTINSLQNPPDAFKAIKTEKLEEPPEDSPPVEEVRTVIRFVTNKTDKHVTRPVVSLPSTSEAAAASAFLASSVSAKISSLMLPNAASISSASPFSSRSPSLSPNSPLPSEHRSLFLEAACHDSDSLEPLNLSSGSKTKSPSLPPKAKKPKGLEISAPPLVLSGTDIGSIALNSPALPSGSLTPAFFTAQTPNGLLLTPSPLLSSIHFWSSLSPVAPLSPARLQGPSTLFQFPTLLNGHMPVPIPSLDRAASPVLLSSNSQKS
How it was run: as §1

[10] = target: T7, FEV (Homo sapiens, UniProt Q99581 1-238); conditions: protein: recombinant; tags: N-terminal GST; dsDNA, one strand shown
T7 sequence: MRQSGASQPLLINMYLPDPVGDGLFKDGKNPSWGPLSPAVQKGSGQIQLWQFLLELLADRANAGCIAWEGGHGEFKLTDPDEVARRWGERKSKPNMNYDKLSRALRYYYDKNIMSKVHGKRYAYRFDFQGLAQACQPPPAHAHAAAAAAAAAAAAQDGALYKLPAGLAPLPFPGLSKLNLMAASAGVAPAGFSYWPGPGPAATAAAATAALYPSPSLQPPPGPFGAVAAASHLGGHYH
How it was run: as §1

[11] = target: ETV5 (Homo sapiens, UniProt P41161 1-510); conditions: protein: recombinant; tags: N-terminal GST; dsDNA, one strand shown
How it was run: as §1

[12] = target: HSF1 (Homo sapiens, UniProt Q00613 1-529); conditions: protein: recombinant; tags: N-terminal GST; chain copies: 3; dsDNA, one strand shown
How it was run: as §1

[13] = target: T8, SPIC (Homo sapiens, UniProt Q8N5J4 1-248); conditions: protein: recombinant; tags: N-terminal GST; dsDNA, one strand shown
T8 sequence: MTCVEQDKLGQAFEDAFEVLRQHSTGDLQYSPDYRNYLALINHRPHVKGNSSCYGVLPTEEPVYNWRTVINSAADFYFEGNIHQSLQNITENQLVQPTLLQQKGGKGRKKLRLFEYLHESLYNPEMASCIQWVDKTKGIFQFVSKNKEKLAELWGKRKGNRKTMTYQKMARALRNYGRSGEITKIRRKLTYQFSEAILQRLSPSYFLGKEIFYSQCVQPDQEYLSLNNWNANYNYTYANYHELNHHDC
How it was run: as §1

[14] = target: ELF4 (Homo sapiens, UniProt Q99607 1-663); conditions: protein: recombinant; tags: N-terminal GST; dsDNA, one strand shown
How it was run: as §1

[15] = target: T9, ELK4 (Homo sapiens, UniProt P28324-2 1-405); conditions: protein: recombinant; tags: N-terminal GST; dsDNA, one strand shown
T9 sequence: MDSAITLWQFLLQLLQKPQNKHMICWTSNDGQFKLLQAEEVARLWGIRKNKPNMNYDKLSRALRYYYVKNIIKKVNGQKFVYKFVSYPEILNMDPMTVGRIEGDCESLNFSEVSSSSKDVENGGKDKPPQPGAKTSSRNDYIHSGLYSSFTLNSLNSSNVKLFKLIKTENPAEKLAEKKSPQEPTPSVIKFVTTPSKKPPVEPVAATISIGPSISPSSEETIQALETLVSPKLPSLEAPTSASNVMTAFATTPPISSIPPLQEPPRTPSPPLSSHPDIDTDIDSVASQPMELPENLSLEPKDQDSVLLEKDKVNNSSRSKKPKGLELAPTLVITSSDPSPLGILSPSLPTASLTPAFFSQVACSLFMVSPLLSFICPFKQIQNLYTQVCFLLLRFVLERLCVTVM
How it was run: as §1

[16] = target: T10, ETV2 (Homo sapiens, UniProt O00321 1-342); conditions: protein: recombinant; tags: N-terminal GST; dsDNA, one strand shown
T10 sequence: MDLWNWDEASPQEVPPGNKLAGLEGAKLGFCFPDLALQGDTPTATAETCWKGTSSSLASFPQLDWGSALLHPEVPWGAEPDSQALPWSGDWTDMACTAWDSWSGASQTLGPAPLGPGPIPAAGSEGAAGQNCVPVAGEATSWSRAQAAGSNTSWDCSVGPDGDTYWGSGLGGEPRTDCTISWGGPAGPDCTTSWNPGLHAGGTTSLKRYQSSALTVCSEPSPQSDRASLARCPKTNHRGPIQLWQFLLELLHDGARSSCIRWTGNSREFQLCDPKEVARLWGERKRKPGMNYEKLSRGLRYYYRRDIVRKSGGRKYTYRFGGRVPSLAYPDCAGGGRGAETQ
How it was run: as §1

[17] = target: T11, ELF3 (Homo sapiens, UniProt P78545 1-371); conditions: protein: recombinant; tags: N-terminal GST; dsDNA, one strand shown
T11 sequence: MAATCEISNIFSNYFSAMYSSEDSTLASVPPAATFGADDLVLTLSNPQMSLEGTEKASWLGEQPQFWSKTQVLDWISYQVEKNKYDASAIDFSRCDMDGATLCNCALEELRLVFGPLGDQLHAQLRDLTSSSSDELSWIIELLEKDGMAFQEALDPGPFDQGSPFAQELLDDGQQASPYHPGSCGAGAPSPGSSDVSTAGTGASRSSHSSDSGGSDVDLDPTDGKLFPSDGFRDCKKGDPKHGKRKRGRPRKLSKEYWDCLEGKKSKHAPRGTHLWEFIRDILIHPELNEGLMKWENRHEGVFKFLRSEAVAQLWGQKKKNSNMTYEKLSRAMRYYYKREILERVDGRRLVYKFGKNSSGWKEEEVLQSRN
How it was run: as §1

[18] = target: CRX (Homo sapiens, UniProt O43186 1-299); conditions: protein: recombinant; tags: N-terminal GST; dsDNA, one strand shown
How it was run: as §1

[19] = target: ETV1 (Homo sapiens, UniProt P50549 1-477); conditions: protein: recombinant; tags: N-terminal GST; dsDNA, one strand shown
How it was run: as §1

Sequence of ETV1 (P50549 whole entry): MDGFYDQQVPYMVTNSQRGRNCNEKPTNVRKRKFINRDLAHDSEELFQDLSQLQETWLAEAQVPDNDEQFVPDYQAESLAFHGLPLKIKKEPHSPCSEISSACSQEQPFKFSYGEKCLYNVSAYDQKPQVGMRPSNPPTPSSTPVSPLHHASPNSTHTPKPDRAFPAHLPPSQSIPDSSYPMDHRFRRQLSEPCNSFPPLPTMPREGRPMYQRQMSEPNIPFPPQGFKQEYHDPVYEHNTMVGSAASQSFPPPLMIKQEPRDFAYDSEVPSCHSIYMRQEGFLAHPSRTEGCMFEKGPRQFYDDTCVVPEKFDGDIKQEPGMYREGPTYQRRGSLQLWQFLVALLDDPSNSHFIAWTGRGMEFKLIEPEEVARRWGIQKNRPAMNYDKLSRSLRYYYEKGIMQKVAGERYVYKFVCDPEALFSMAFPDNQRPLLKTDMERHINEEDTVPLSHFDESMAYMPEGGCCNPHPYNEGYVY
Sequence of ELF1 (P32519 whole entry): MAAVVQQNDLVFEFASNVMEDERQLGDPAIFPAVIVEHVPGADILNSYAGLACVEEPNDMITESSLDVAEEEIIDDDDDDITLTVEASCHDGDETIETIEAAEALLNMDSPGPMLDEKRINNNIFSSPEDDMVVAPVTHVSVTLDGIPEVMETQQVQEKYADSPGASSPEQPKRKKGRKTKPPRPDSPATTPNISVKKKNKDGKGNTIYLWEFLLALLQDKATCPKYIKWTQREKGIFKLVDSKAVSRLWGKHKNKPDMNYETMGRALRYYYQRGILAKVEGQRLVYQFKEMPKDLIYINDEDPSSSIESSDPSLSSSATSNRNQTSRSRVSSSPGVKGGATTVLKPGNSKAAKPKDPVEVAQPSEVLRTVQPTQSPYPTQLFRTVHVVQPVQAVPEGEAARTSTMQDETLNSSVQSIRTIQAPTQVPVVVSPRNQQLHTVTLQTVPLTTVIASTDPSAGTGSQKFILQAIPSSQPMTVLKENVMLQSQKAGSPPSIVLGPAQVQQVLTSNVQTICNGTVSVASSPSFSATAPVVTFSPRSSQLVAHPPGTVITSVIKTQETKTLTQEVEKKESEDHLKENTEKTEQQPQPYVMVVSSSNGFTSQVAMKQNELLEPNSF
Sequence of CRX (O43186 whole entry): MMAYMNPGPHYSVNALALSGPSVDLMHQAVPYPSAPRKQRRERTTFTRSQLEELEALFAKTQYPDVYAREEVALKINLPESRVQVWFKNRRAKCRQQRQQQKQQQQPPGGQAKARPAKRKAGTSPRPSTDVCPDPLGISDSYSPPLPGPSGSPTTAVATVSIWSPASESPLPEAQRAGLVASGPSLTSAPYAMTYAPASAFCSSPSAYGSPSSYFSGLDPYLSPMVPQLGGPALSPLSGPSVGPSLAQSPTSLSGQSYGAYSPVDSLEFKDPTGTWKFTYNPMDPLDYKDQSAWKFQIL
Sequence of SPIB (Q01892 whole entry): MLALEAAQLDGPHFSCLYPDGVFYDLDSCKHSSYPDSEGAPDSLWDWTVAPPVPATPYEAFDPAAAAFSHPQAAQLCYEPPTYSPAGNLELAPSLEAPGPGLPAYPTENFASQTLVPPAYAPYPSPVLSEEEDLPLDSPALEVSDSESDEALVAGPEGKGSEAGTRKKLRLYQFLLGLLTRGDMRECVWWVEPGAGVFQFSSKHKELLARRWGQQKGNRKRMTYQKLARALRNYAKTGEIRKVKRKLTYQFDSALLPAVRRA
Sequence of ETV5 (P41161 whole entry): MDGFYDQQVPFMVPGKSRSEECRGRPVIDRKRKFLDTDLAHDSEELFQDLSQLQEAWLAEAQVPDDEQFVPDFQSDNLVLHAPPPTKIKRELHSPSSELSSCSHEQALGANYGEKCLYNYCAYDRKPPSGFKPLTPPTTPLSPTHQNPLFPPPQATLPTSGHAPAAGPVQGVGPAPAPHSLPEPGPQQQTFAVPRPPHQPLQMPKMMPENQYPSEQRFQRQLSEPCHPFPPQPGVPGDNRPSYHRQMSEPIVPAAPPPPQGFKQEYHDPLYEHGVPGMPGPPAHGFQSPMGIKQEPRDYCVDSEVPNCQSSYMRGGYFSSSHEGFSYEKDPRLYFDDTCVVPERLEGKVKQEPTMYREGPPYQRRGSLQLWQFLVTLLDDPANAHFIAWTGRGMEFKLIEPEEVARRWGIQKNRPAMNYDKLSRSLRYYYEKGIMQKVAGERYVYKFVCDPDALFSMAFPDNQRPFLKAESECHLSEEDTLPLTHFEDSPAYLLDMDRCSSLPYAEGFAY
Sequence of HSF1 (Q00613 whole entry): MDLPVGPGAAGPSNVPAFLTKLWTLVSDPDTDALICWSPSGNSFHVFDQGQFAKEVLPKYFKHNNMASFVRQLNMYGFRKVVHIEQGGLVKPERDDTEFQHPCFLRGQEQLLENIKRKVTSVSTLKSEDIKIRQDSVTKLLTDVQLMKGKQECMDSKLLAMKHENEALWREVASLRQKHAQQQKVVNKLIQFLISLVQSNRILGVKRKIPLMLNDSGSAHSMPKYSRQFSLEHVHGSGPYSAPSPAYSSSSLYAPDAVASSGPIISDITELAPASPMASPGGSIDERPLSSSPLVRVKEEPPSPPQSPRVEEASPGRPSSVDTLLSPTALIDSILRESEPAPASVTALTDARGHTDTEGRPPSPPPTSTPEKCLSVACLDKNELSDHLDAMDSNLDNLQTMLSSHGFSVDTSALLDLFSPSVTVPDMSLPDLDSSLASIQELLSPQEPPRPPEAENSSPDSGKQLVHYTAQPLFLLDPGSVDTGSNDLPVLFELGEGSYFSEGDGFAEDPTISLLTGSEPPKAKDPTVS
Sequence of ELF4 (Q99607 whole entry): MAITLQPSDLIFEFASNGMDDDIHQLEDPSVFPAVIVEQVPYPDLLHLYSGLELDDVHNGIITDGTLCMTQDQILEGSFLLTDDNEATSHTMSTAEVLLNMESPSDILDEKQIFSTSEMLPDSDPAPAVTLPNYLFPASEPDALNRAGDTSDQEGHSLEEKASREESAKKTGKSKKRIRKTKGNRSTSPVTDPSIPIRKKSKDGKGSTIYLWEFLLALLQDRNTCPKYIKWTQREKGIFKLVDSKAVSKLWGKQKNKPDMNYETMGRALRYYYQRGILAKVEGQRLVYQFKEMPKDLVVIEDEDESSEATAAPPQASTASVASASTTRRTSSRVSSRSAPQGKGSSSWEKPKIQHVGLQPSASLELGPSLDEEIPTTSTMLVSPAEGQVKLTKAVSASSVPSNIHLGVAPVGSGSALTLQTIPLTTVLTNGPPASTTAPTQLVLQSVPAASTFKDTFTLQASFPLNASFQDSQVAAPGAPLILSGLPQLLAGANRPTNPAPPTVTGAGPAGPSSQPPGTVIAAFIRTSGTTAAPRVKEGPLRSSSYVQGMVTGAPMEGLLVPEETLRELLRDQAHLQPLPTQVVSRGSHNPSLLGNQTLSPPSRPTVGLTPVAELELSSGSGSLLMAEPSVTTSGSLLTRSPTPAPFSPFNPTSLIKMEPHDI

Sequence: GTATTA
- binding signal [1]: 1.17 fold enrichment (6-mer frequency, TF over GST control)
- binding signal [2]: 1.2 fold enrichment (6-mer frequency, TF over GST control)
- binding signal [3]: 1.07 fold enrichment (6-mer frequency, TF over GST control)
- binding signal [4]: 1.12 fold enrichment (6-mer frequency, TF over GST control)
- binding signal [5]: 1.11 fold enrichment (6-mer frequency, TF over GST control)
- binding signal [6]: 1.03 fold enrichment (6-mer frequency, TF over GST control)
- binding signal [7]: 1.04 fold enrichment (6-mer frequency, TF over GST control)
- binding signal [8]: 1.07 fold enrichment (6-mer frequency, TF over GST control)
- binding signal [9]: 1.06 fold enrichment (6-mer frequency, TF over GST control)
- binding signal [10]: 1.09 fold enrichment (6-mer frequency, TF over GST control)
- binding signal [11]: 1.14 fold enrichment (6-mer frequency, TF over GST control)
- binding signal [12]: 1.62 fold enrichment (6-mer frequency, TF over GST control)
- binding signal [13]: 1.04 fold enrichment (6-mer frequency, TF over GST control)
- binding signal [14]: 1.08 fold enrichment (6-mer frequency, TF over GST control)
- binding signal [15]: 1.14 fold enrichment (6-mer frequency, TF over GST control)
- binding signal [16]: 1.2 fold enrichment (6-mer frequency, TF over GST control)
- binding signal [17]: 1.09 fold enrichment (6-mer frequency, TF over GST control)
- binding signal [18]: 2.49 fold enrichment (6-mer frequency, TF over GST control)
- binding signal [19]: 1.13 fold enrichment (6-mer frequency, TF over GST control)
